Our source for the outcome and AC50 values is PubChem BioAssay (EPA / NIEHS).

Active and inactive are the calls of the source. How the source made its calls: active means hit-call score of the fitted dose curve at least 0.9, where 1 is the maximum; inactive means score below 0.9.

Read-out in one assay: not listed separately
Nature of the assay: BSK_hDFCGF_SRB: Viability Assessment in the BioMAP Diversity Plus: hDFCGF Assay (AID 2283061).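 Further: cells exposed to compound for 24 h before the read.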 Conditions: primary human foreskin fibroblasts. In short, it runs like this: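 Cells were dosed with test chemical, cultured 24 h, fixed with 10% TCA, then stained with 0.1% SRB and read at 560 nm. The fibroblasts were human foreskin primary cells, and DMSO served as baseline.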
Regarding `CCN(Cc1cccc(S(=O)(=O)O)c1)c1ccc(C(=C2C=CC(=[N+](CC)Cc3cccc(S(=O)(=O)O)c3)C=C2)c2ccccc2S(=O)(=O)[O-])cc1`, the result was inactive.
For `CCCCOC(=O)CC(CC(=O)OCCCC)(OC(C)=O)C(=O)OCCCC`, the outcome was inactive.
One may read the AC50 as the midpoint of the concentration-response curve, whichever way the signal moves. As for `O=c1c(-c2ccc(O)cc2)coc2cc(O)cc(O)c12`, the AC50 was 14.3 µM (active).
With `CN(C)C(=O)C1(N2CCCCC2)CCN(CC[C@@]2(c3ccc(Cl)c(Cl)c3)CN(C(=O)c3ccccc3)CCO2)CC1`, the concentration at half-maximal activity (AC50) was 13.3 µM (active).
For `CCCCOC(=O)c1ccc(O)cc1`, the result was inactive.
As for `O=C1CCC(C2CCCCC2)CC1`, the half-maximal activity concentration (AC50) is 34.4 µM (active).
On to `CCO[Si](CCCNC(N)=O)(OCC)OCC`, for which the result was inactive.
As for `CCCCCCCCCCCCO`, the AC50 is 30.6 µM (active).
Consider `C[C@]12CC[C@@H]3c4ccc(O)cc4CC[C@H]3[C@@H]1CCC2=O`, for which the outcome was inactive.
In the case of `CC/C(=C(/CC)c1ccc(O)cc1)c1ccc(O)cc1`, the AC50 is 25.7 µM (active).
`CCCCCc1ccc(N)cc1`: the outcome was inactive.
For the compound `CN1C(=O)CC[C@H]1c1cccnc1`, the result was inactive.
For the compound `O=C(O)Cc1cc(I)c(Oc2ccc(O)c(I)c2)c(I)c1`, the AC50 was 20.2 µM (active).
`CCCCCCCCCCCC[N+](C)(C)C`: the AC50 was 18.4 µM (active).
Consider `CCCCCCCCCC(=O)O`, for which the result was inactive.
Take `Cc1cc(F)ccc1-c1cc(N2CC[C@@H](O)[C@H]2CO)ncc1N(C)C(=O)C(C)(C)c1cc(C(F)(F)F)cc(C(F)(F)F)c1`: the AC50 was 15.7 µM (active).
As to `CC(C)(C)c1csc(-c2cc3cc(OCc4ccccc4CC(=O)O)ccc3o2)n1`, the AC50 is 17.2 µM (active).
On the same count and under the same terms, the figure for `CC(=O)N1CCN(c2ccc(OC[C@H]3CO[C@](Cn4ccnc4)(c4ccc(Cl)cc4Cl)O3)cc2)CC1` is 32.9 µM (active); for `CN(C)c1ccc(C(=C2C=CC(=[N+](C)C)C=C2)c2ccc(N(C)C)cc2)cc1` it is 2 µM (active).
The same measure, in the same setting: the result for `O=C(Nc1ccc(Cl)cc1)Nc1ccc(Cl)c(Cl)c1` reads 0.138 µM (active).
Take `CCCCCCCCN(C)CCCCCCCC`: the outcome was inactive.
As to `c1ccc2ccccc2c1`, the outcome was inactive.
`CCCCCCCCCCCO`: the AC50 is 30 µM (active).
On to `CC[C@@H]1C[C@H](N(Cc2cc(C(F)(F)F)cc(C(F)(F)F)c2)C(C)=O)c2cc(C(F)(F)F)ccc2N1C(=O)OC(C)C`, for which the result was inactive.
Regarding `CCCCCCCC[Si](OCC)(OCC)OCC`, the outcome was inactive.
Take `O=C(OCCCCCCOC(=O)c1ccccc1)c1ccccc1`: the outcome was inactive.
On the same count and under the same terms, the entry for `COCC(C)OCC(C)OCC(C)O` (stereo unspecified) is “inactive”; for `Cc1oc2c(NC(=O)c3c(Cl)cccc3Cl)cccc2c1C(C)(C)O` it is “inactive”; for `Clc1cc(Cl)c2c(c1)N=C1CCCCCN1C2` it is “inactive”.
On the same count and under the same terms, the entry for `O=C(O)Cn1c(=O)n(Cc2ccc(Br)cc2F)c(=O)c2ccc(Cl)cc21` is “inactive”; for `Oc1ccccc1` it is “inactive”.
For `OC12N=C(c3ccccc3)SC1Cc1cc(Cl)ccc12` (stereo unspecified), the outcome was inactive.
Regarding `Cc1ccc(C(C)C)cc1`, the result was inactive.
Consider `Cc1cn([C@H]2C[C@H](N=[N+]=[N-])[C@@H](CO)O2)c(=O)[nH]c1=O`, for which the outcome was inactive.
In the case of `NC(=O)c1nc(-c2cccc(-c3cc(F)ccc3OCC(F)(F)C(F)(F)F)c2)n[nH]1`, the AC50 is 36.4 µM (active).
With `CCCOC(=O)c1cc(O)c(O)c(O)c1`, the outcome was inactive.
As for `O=CCCCC=O`, the AC50 was 33.4 µM (active).
Still for that read-out and setting: the figure for `COc1cc(C(=O)NC2CCN(C)CC2)ccc1Nc1ncc2c(n1)N(C1CCCC1)CC(F)(F)C(=O)N2C` is 16 µM (active).

Read-out in another assay: TIMP metallopeptidase inhibitor 1 (TIMP1), TIMP1 (gene 7076)
Briefly: BSK_hDFCGF_TIMP1: BioMAP Diversity Plus: hDFCGF Assay for TIMP metallopeptidase inhibitor 1 (TIMP1) Biomarker Activity (AID 2283062). Conditions: primary human foreskin fibroblasts; actives raise or lower the signal. In short, it runs like this:
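Fibroblasts from human foreskin are treated with test chemical and harvested at 24 h. TIMP-1 is quantified by ELISA, and gain or loss of signal is scored against DMSO.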
With `CCN(Cc1cccc(S(=O)(=O)O)c1)c1ccc(C(=C2C=CC(=[N+](CC)Cc3cccc(S(=O)(=O)O)c3)C=C2)c2ccccc2S(=O)(=O)[O-])cc1`, the outcome was inactive.
For `CCCCOC(=O)CC(CC(=O)OCCCC)(OC(C)=O)C(=O)OCCCC`, the result was inactive.
With `O=c1c(-c2ccc(O)cc2)coc2cc(O)cc(O)c12`, the outcome was inactive.
Consider `CN(C)C(=O)C1(N2CCCCC2)CCN(CC[C@@]2(c3ccc(Cl)c(Cl)c3)CN(C(=O)c3ccccc3)CCO2)CC1`, for which the AC50 is 24.8 µM (active).
`CCCCOC(=O)c1ccc(O)cc1`: the result was inactive.
For the compound `O=C1CCC(C2CCCCC2)CC1`, the AC50 was 32.7 µM (active).
As to `CCO[Si](CCCNC(N)=O)(OCC)OCC`, the outcome was inactive.
As for `CCCCCCCCCCCCO`, the AC50 was 36.4 µM (active).
With `C[C@]12CC[C@@H]3c4ccc(O)cc4CC[C@H]3[C@@H]1CCC2=O`, the result was inactive.
Consider `CC/C(=C(/CC)c1ccc(O)cc1)c1ccc(O)cc1`, for which the AC50 is 33.4 µM (active).
Take `CCCCCc1ccc(N)cc1`: the outcome was inactive.
Consider `CN1C(=O)CC[C@H]1c1cccnc1`, for which the outcome was inactive.
As to `O=C(O)Cc1cc(I)c(Oc2ccc(O)c(I)c2)c(I)c1`, the outcome was inactive.
As for `CCCCCCCCCCCC[N+](C)(C)C`, the outcome was inactive.
In the case of `CCCCCCCCCC(=O)O`, the result was inactive.
In the case of `Cc1cc(F)ccc1-c1cc(N2CC[C@@H](O)[C@H]2CO)ncc1N(C)C(=O)C(C)(C)c1cc(C(F)(F)F)cc(C(F)(F)F)c1`, the AC50 was 12.4 µM (active).
The same measure, in the same setting: the figure for `CC(C)(C)c1csc(-c2cc3cc(OCc4ccccc4CC(=O)O)ccc3o2)n1` is 15.5 µM (active); for `CC(=O)N1CCN(c2ccc(OC[C@H]3CO[C@](Cn4ccnc4)(c4ccc(Cl)cc4Cl)O3)cc2)CC1` it is 35.4 µM (active).
Turning to `CN(C)c1ccc(C(=C2C=CC(=[N+](C)C)C=C2)c2ccc(N(C)C)cc2)cc1`, the AC50 was 1.95 µM (active).
As for `O=C(Nc1ccc(Cl)cc1)Nc1ccc(Cl)c(Cl)c1`, the result was inactive.
As for `CCCCCCCCN(C)CCCCCCCC`, the result was inactive.
Turning to `c1ccc2ccccc2c1`, the result was inactive.
The same measure, in the same setting: the result for `CCCCCCCCCCCO` reads “inactive”; that for `CC[C@@H]1C[C@H](N(Cc2cc(C(F)(F)F)cc(C(F)(F)F)c2)C(C)=O)c2cc(C(F)(F)F)ccc2N1C(=O)OC(C)C`, “inactive”.
The same measure, in the same setting: the entry for `CCCCCCCC[Si](OCC)(OCC)OCC` is “inactive”.
Regarding `O=C(OCCCCCCOC(=O)c1ccccc1)c1ccccc1`, the result was inactive.
Turning to `COCC(C)OCC(C)OCC(C)O` (stereo unspecified), the outcome was inactive.
Take `Cc1oc2c(NC(=O)c3c(Cl)cccc3Cl)cccc2c1C(C)(C)O`: the AC50 was 12.3 µM (active).
On to `Clc1cc(Cl)c2c(c1)N=C1CCCCCN1C2`, for which the outcome was inactive.
Regarding `O=C(O)Cn1c(=O)n(Cc2ccc(Br)cc2F)c(=O)c2ccc(Cl)cc21`, the outcome was inactive.
The same measure, in the same setting: the entry for `Oc1ccccc1` is “inactive”; for `OC12N=C(c3ccccc3)SC1Cc1cc(Cl)ccc12` (stereo unspecified) it is “inactive”; for `Cc1ccc(C(C)C)cc1` it is “inactive”.
As for `Cc1cn([C@H]2C[C@H](N=[N+]=[N-])[C@@H](CO)O2)c(=O)[nH]c1=O`, the outcome was inactive.
In the case of `NC(=O)c1nc(-c2cccc(-c3cc(F)ccc3OCC(F)(F)C(F)(F)F)c2)n[nH]1`, the AC50 was 35.5 µM (active).
Consider `CCCOC(=O)c1cc(O)c(O)c(O)c1`, for which the outcome was inactive.
`O=CCCCC=O`: the AC50 was 13.9 µM (active).
Take `COc1cc(C(=O)NC2CCN(C)CC2)ccc1Nc1ncc2c(n1)N(C1CCCC1)CC(F)(F)C(=O)N2C`: the outcome was inactive.
